Experiment [1] can be described thus: small molecules captured by biotinylated probe aFSTL3 – biochemical, small-molecule microarray, fluorescence 635/667, stem cell growth factor project, primary screen (AID 1064).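 Note: measures binding of the biotinylated anti-FSTL3 antibody to printed compounds.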 As to conditions: higher = more signal.
Experiment [2] can be described thus: binders from COS7 lysate, DM2A8 probe, primary screen, torsin A project, cell lysate, small-molecule microarray, fluorescence 635/667 (AID 1065). As to conditions: higher = more signal, COS7 lysate expressing mutant human TOR1A.
The nature of experiment [3]: small molecules captured by biotinylated probe aFGF2 – biochemical, small-molecule microarray, fluorescence 635/667, stem cell growth factor project, primary screen (AID 1067).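 Note: measures binding of biotinylated aFGF2 protein to printed compounds on slides; z-score merges feature fluorescence and signal-to-noise across triplicate slides.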 As to conditions: higher = more signal.
Experiment [4] is described as follows: small molecules captured by biotinylated probe aFGF10 – biochemical, small-molecule microarray, fluorescence 635/667, stem cell growth factor project, primary screen (AID 1071).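 Note: score merges 667 nm spot intensity and signal to noise from triplicate slides.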 To be noted: higher = more signal.
Experiment [5] deals with Neurogenic locus notch homolog protein 2 (Homo sapiens) (UniProt Q04721). Put plainly: small molecules binding Notch2 protein – biochemical, small-molecule microarray, 635 nm fluorescence, stem cell growth factors, primary screen (AID 1073). As to conditions: higher = more signal.
Neurogenic locus notch homolog protein 2 (Homo sapiens), sequence (Q04721 whole entry, looked up, canonical isoform): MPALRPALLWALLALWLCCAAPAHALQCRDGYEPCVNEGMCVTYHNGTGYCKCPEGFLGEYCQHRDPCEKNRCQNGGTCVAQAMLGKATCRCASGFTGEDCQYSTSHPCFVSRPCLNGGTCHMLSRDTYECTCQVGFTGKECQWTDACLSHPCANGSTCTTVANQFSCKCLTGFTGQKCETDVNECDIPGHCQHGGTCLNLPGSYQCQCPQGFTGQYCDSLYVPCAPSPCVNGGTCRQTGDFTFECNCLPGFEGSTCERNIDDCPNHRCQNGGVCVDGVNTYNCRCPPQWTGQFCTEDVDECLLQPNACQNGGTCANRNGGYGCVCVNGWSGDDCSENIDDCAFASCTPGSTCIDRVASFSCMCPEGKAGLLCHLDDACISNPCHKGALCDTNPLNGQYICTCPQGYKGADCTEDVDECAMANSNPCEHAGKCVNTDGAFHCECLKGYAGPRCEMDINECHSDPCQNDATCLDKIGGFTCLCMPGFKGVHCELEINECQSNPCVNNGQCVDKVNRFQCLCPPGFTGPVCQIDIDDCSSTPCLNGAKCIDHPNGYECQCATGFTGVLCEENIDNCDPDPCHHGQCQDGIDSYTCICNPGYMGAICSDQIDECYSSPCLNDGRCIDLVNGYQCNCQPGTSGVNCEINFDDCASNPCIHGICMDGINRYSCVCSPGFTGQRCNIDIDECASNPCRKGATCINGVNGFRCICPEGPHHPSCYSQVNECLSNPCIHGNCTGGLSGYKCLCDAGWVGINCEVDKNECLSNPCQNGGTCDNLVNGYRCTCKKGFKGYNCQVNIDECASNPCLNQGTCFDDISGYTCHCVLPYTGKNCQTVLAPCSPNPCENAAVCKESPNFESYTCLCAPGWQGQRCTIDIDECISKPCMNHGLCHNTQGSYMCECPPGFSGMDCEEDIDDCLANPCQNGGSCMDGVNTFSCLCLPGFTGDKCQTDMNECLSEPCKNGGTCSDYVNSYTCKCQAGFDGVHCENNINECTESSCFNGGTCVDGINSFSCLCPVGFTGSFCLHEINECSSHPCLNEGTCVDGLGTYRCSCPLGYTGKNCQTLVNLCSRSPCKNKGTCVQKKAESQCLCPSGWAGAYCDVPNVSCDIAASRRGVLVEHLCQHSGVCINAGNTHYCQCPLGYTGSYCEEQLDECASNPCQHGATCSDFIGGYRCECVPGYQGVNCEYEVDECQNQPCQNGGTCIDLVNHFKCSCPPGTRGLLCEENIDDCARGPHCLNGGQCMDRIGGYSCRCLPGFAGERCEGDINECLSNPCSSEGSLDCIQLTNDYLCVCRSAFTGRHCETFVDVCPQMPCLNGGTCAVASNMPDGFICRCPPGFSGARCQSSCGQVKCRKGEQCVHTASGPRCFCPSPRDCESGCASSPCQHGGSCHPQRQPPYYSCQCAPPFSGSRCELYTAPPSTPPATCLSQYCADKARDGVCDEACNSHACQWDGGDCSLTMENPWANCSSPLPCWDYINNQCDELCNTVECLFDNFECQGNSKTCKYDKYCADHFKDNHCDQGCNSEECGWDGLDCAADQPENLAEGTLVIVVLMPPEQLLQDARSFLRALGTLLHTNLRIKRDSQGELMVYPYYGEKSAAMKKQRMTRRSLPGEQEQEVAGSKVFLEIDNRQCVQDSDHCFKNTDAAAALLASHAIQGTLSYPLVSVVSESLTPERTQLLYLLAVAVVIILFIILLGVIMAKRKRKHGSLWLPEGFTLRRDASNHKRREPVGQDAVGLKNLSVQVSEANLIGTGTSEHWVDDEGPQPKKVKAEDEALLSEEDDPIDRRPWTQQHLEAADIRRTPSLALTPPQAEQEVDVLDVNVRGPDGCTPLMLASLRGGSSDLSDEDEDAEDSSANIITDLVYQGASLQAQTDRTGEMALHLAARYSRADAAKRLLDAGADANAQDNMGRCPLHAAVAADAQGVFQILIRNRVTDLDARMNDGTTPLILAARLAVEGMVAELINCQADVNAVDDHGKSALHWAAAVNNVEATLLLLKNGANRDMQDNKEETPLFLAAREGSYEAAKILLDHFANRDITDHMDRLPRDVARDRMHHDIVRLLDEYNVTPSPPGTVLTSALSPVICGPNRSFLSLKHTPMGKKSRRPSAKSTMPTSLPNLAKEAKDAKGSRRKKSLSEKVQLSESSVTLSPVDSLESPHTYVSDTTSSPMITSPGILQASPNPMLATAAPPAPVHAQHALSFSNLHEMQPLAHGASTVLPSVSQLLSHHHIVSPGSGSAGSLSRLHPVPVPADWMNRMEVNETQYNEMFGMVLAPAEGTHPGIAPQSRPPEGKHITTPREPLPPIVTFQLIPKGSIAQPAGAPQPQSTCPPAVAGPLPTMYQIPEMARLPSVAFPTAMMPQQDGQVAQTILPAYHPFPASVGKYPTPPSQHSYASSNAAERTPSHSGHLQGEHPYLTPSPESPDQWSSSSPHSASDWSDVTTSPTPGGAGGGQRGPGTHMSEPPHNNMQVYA
Experiment [6] addresses Pro-neuregulin-1, membrane-bound isoform (Homo sapiens) (UniProt Q02297). Put plainly: small molecules binding neuregulin-1 protein – biochemical, small-molecule microarray, fluorescence 635/667, psychiatric disease protein project, primary screen (AID 1075).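 Note: score combines 667 nm spot fluorescence with signal to noise.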 To be noted: NRG1 binding, 635 nm fluorescence, higher = more signal.
Experiment [7] deals with Neuregulin-1 EGF-like domain. Put plainly: small molecules binding NRG1 EGF domain – biochemical, small-molecule microarray, 635 nm fluorescence, primary screen (AID 1081).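 Note: binding of the protein to compounds printed on small-molecule microarray slides.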 As to conditions: higher = more signal.
Experiment [8] is described as follows: FRG1 expression reporter modulators in myotubes – cell-based, C2C12 myotubes, firefly/Renilla luciferase, luminescence, FRG1 inhibition for FSHD, primary screen (AID 1084). As to conditions: FRG1 promoter luciferase, higher = more signal, called active from +8 up or from −8 down.
Experiment [9] in a line: small molecules captured by biotinylated probe aFST – biochemical, small-molecule microarray, fluorescence 635/667, stem cell growth factor project, primary screen (AID 1086).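 Note: score merges 667 nm fluorescence with signal-to-noise of each printed compound spot.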 To be noted: higher = more signal.
Experiment [10] can be described thus: binders of probe aHhip on microarray, primary screen, stem cell growth factor project, biochemical, small-molecule microarray, fluorescence 635/667 (AID 1087).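 Note: score merges spot fluorescence at 667nm with spot signal to noise ratio.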 As to conditions: higher = more signal.

The structures appear in SMILES notation. Active and inactive are the calls of the source.

Composite z-score and z-score data for 14 compounds are collected here from PubChem BioAssay.

Pro-neuregulin-1, membrane-bound isoform (Homo sapiens), sequence (Q02297 whole entry, looked up, the tested form may be a part, canonical isoform): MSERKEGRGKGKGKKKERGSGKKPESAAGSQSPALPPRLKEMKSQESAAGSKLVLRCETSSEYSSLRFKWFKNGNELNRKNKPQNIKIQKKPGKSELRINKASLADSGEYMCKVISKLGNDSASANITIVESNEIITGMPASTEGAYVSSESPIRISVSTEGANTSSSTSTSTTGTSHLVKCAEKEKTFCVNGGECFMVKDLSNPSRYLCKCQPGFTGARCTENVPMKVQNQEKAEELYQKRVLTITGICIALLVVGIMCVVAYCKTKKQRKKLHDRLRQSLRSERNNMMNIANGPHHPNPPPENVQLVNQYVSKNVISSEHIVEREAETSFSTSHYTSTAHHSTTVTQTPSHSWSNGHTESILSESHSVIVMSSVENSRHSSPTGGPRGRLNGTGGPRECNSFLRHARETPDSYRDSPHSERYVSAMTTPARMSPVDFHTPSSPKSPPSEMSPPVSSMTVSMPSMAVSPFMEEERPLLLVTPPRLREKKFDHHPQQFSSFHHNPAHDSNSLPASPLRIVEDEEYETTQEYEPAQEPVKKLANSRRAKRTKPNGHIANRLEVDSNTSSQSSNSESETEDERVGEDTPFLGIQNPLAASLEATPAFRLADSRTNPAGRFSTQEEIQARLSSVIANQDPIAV

In the case of `C=CC[C@@]1(C(=O)O)N=C(c2ccc(OCCCO)cc2)O[C@@H]1c1ccccc1`, the composite z-score in [1] turned out to be 0.522; in experiment [2] it was 3.13; in experiment [3], 0.206; in experiment [4], 0.553; in experiment [5] it was 0.63; in experiment [6], 2.08. Moreover, the results for the composite z-score in experiment [7], in experiment [9] and in [10] were 1.34, -0.55 and 0.212, respectively. Besides, in experiment [8], the z-score was 0.19 (inactive).
On to `O=C1O[C@@H](c2ccccc2)[C@@H](c2ccccc2)N2[C@@H](c3ccccc3OCCO)[C@]3(C(=O)Nc4ccc(C#CCCO)cc43)[C@@H](C(=O)N3CCN(c4ncccn4)CC3)[C@H]12`, for which the composite z-score in [1] was -0.132; in [2], -0.167; in [3], -0.0004; in experiment [4], 0.608; in experiment [5], 1.34; in experiment [6], 1.56. Also, the composite z-score in [7] was 1.13; in experiment [9] it was 0.29; in experiment [10], -0.069. Also, the z-score in experiment [8] was -2.32 (inactive).
For `C[C@H]1C2=C3C(CC[C@H]4C(OCc5ccc(F)cc5C(F)(F)F)OC[C@](C)([C@@H]34)N(C(=O)OC(C)(C)C)C2)C(CO)C1CO` (stereo not given in full), the composite z-score is 0.0721 in experiment [1]; -0.249 in experiment [2]; 0.0506 in experiment [3]; -0.0807 in [4]; 1.57 in experiment [5]; 1.76 in experiment [6]. Moreover, the composite z-score was 0.572 in experiment [7], 1.72 in experiment [9] and 0.2 in experiment [10]. The z-score in experiment [8] was 0.133 (inactive).
Consider `CC(=O)NCCCC[C@@H]1NC(=O)[C@@H]2C[C@H](C(=O)O)[C@H](c3ccc(O)cc3)N2C1=O`, for which the composite z-score in experiment [1] was 0.736; in experiment [2] it was -1.54; in experiment [3], -0.174; in [4] it was -1.07; in [5] it was -1.09; in [6] it was 0.78. Further, the composite z-score in experiment [7] is 1.42; in [9] it was -0.765; in experiment [10], -0.372. Besides, the z-score in experiment [8] is 0.785 (inactive).
Turning to `O=C1O[C@@H](c2ccccc2)[C@@H](c2ccccc2)N2[C@@H](c3ccc(O)cc3)[C@]3(C(=O)Nc4ccc(C#CCCO)cc43)[C@@H](C(=O)Nc3nc4ccccc4s3)[C@H]12`, the composite z-score in experiment [1] is 0.0071; in [2] it was 1.27; in [3], -0.0721; in experiment [4], 0.987; in [5], 0.37; in experiment [6], 1.45. Further, the composite z-score was 1.19 in experiment [7], 0.158 in experiment [9] and -0.236 in [10]. For the same compound, the z-score in [8] is 0.213 (inactive).
`COc1ccc([Si](C)(C)[C@@H]2[C@@H](CCn3cc([C@H](O)c4ccccc4)nn3)O[C@]3(C(=O)N(Cc4ccc(N5CCOC5=O)cc4)c4ccccc43)[C@H]2C)cc1`: the composite z-score is -0.28 in [1]; 0.882 in [2]; -0.0658 in experiment [3]; 0.512 in experiment [4]; 0.62 in [5]; 0.61 in experiment [6]. The composite z-score is 0.825 in [7], 0.137 in experiment [9] and 0.0854 in [10]. Also, the z-score in [8] was 0.216 (inactive).
Consider `C[C@@H](OCc1ccccc1)C1NC(=O)[C@@]23C(=O)N[C@@H](Cc4ccccc4)C2[C@H](C)[C@@]2(C)O[C@H]2C3/C=C/C/C=C\CNC(=O)CNC1=O` (stereo not given in full), for which the composite z-score in [1] is -0.231; in [2], 0.667; in [3], -0.132; in experiment [4], 0.25; in experiment [5] it was -1.08; in experiment [6], -0.366. The composite z-score in experiment [7] is -0.002; in experiment [9], -0.294; in experiment [10], -0.134. In addition, in experiment [8], the z-score was -0.0275 (inactive).
With `COC1(C)CN(Cc2ccccc2Br)[C@H](/C=C/c2ccccc2)[C@H](Cc2ccccc2)O1` (stereo not given in full), the composite z-score was -0.366 in experiment [1]; 0.115 in experiment [2]; -0.194 in [3]; -0.0452 in experiment [4]; -0.669 in [5]; -0.435 in experiment [6]. Further, the composite z-score in experiment [7] is -0.426; in experiment [9], -0.317; in experiment [10], 0.0373. Moreover, in experiment [8], the z-score is -0.916 (inactive).
As for `C=C(CCCC)/C(=C/C[C@@H](OC(C)=O)c1ccc(CO)o1)c1cc(C(=O)OC)ccc1OC`, the composite z-score in experiment [1] is -0.557; in [2], 0.273; in [3], -0.0985; in [4] it was 0.866; in [5], 0.621; in experiment [6], 1.01. The composite z-score in experiment [7] worked out at 1.28; in [9] it was 0.435; in experiment [10], 0.0826. Also, in [8], the z-score is -0.129 (inactive).
As to `CCCC=C(CCC)[C@@H](NP(=O)(c1ccccc1)c1ccccc1)c1ccc(C(F)(F)F)cc1`, the composite z-score in experiment [1] is -0.176; in experiment [2], 0.158; in experiment [3], -0.0975; in experiment [4], 0.0842; in [5], 0.131; in experiment [6] it was 1.74. Besides, the composite z-score in experiment [7] amounted to 0.557; in experiment [9], 0.237; in experiment [10], 0.0216. Moreover, the z-score in [8] was 1.96 (inactive).
In the case of `CC(C)(C)OC(=O)CC[C@]1(C(=O)O)N=C(c2ccc(OCCCO)cc2)O[C@H]1c1ccccc1`, the composite z-score is -0.161 in experiment [1]; -0.0254 in experiment [2]; -0.0345 in experiment [3]; 0.19 in [4]; 0.831 in experiment [5]; 0.467 in experiment [6]. For the same compound, the figures for the composite z-score in [7], in [9] and in [10] were 1.11, 0.292 and 1.28, respectively. Moreover, the z-score in experiment [8] is 1.9 (inactive).
Turning to `CCCCC(=C=CC[C@@H](O)c1ccc(OCCO)cc1)C[C@@H](O)COCc1ccccc1`, the composite z-score is -0.111 in [1]; 1.09 in [2]; -0.0783 in experiment [3]; 0.114 in experiment [4]; -1.11 in experiment [5]; -0.376 in experiment [6]. The composite z-score was -0.0622 in [7], 0.101 in [9] and 0.0743 in experiment [10]. Further, in experiment [8], the z-score is -2.2 (inactive).
Turning to `COc1ccc([Si](C)(C)[C@H]2[C@H](CCn3cc([C@H](O)c4ccccc4)nn3)O[C@@]3(C(=O)N(Cc4cccc(N5C(=O)c6cccc7cccc5c67)c4)c4ccccc43)[C@@H]2C)cc1`, the composite z-score in [1] was 0.582; in experiment [2] it was -0.17; in experiment [3], -0.158; in experiment [4] it was -1.11; in experiment [5] it was -1.65; in [6], 0.84. Besides, the figures for the composite z-score in experiment [7], in experiment [9] and in [10] were 0.251, -0.295 and -0.0994, respectively. Also, the z-score in experiment [8] is -0.704 (inactive).
For the compound `CCOC(=O)C1=C[C@@H](c2ccccc2)N(S(=O)(=O)c2ccc(C)cc2)[C@H]1c1cccc(Cl)c1`, the composite z-score came to 0.266 in [1]; 1.81 in experiment [2]; 0.085 in experiment [3]; 0.885 in experiment [4]; 1.58 in experiment [5]; 1.34 in [6]. For the same compound, the composite z-score in experiment [7] was 0.991; in experiment [9], 1.02; in experiment [10] it was -0.0919. Besides, in experiment [8], the z-score was -2.98 (inactive).
